Bioassay records as filed in PubChem BioAssay.
GLS inh: qHTS for Inhibitors of Glutaminase (GLS); Glutaminase kidney isoform, mitochondrial (Homo sapiens), O94925; GLS enzymatic activity, qHTS titration; Potency, µM (top dose mostly 45.5 µM), for inactives: at the highest dose activity change, negative = inhibition, most hits filed as inhibitors; 410,000 tested, 0.21% active; AID 624170, 2012; active means well fitted inhibition curve with a large enough effect; inconclusive means small, poorly fitted or top-dose-only effect, or another doubt; inactive means no such curve, though single readings can be large or run the other way; further: potency means the concentration at half of the fitted maximal effect; on the % scale 0 is the no-effect control and ±100 the full control effect
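Enzyme dispensed in phosphate buffer (45 mM, pH 8.2, 0.02% Tween-20), compounds pinned in, then 1 mM L-glutamine solution and the glutamate oxidase–HRP–Amplex Red mix added; fluorescence read immediately and again after 30 min at room temperature.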
Six1-Eya2 inh: qHTS Assay for Inhibitors of the Six1/Eya2 Interaction; Homeobox protein SIX1 (Homo sapiens) + Protein phosphatase EYA2 (Homo sapiens), …; AlphaScreen GST-Six1/His-Eya2 binding, biochemical; active compounds read low; activity change, % (test concentration not listed); 360,000 tested, 0.56% active; further: on the % scale 0 is the no-effect control and ±100 the full control effect
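Compounds are tested against tagged Six1 and Eya2 proteins bridged by glutathione donor and nickel acceptor beads; after a one-hour incubation at 37 °C without light, AlphaScreen emission is recorded.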
MLL CXXC-DNA inh: qHTS Fluorescence Polarization Assay for Inhibitors of MLL CXXC domain - DNA interaction; Histone-lysine N-methyltransferase 2A (Homo sapiens), Q03164; MLL-CXXC / FITC-HOXA9 DNA fluorescence polarization; Potency, µM (series often up to 115 µM), for inactives: top-dose activity change, negative = inhibition, usual class: inhibitors; 290,000 tested, 0.037% active; active means well fitted inhibition curve with a large enough effect in the polarisation, with a control signal flat, not every such curve was filed as active; inconclusive means small, poorly fitted or top-dose-only effect, or effect the other way, or a change in a side signal; inactive means no such curve, though single readings can be large or run the other way; the % refers to the polarisation; further: potency means the concentration at half of the fitted maximal effect
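Purified MLL-CXXC (added from a 7 uM solution) was preincubated 5 min at ambient with pinned compounds in 50 mM Tris-HCl pH 7.5, 50 mM NaCl, 1 mM DTT, 0.05% BSA. Fluorescein-labeled HOX-A9 DNA (50 nM solution) followed, 30 min, then polarization read.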
Menin MLL FP FL: qHTS Assay for Inhibitors Targeting the Menin-MLL Interaction in MLL Related Leukemias: Competition With Fluorescein Labeled MLL-derived Peptide | Fluorescence polarization, fluorescein-MLL peptide displacement from menin | 290,000 tested, under 10 active | AID 1766, 2009 | FP activity change, % at 61.4 µM; active means well fitted curve in the direction sought with a large enough effect in the polarisation, not every such curve was filed as active; inconclusive means small, poorly fitted or top-dose-only effect, or effect the other way, or a change in a side signal; inactive means no such curve, though single readings can be large or run the other way; the % refers to the polarisation; further: % of control where 0% means no effect
CtBP-E1A inh: qHTS Assay for Inhibitors of the CtBP/E1A Interaction; CtBP / adenovirus E1A interaction (AlphaScreen); AlphaScreen GST-E1A/His-CtBP binding, 1536-well; active compounds read low; activity change, % (no concentration beside the values); 340,000 tested, 0.49% active; further: on the % scale 0 is the no-effect control and ±100 the full control effect
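AlphaScreen with 125 nM GST-E1A and 125 nM His-CtBP (5X stocks) in Tris pH 8.0, 300 mM NaCl, BSA, Tween 20, TCEP. Compounds preincubated 2 h at 37 deg C, then glutathione donor/nickel acceptor beads added for 1 h at 37 deg C in dark.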
Menin MLL FP TR: qHTS Assay for Inhibitors Targeting the Menin-MLL Interaction in MLL Related Leukemias: Competition With Texas Red Labeled MLL-derived Mutant Peptide. Menin + Texas Red MLL mutant peptide, fluorescence polarization. AID 1768, 2009. O00255. Potency, µM (doses to about 61.6 µM), inactives show top-dose FP activity change, negative = inhibition, actives largely listed as inhibitors. 270,000 tested, 0.23% active; active means well fitted inhibition curve with a large enough effect in the polarisation, with a control signal flat, not every such curve was filed as active; inconclusive means small, poorly fitted or top-dose-only effect, or effect the other way, or a change in a side signal; inactive means no such curve, though single readings can be large or run the other way; the % refers to the polarisation; further: potency means the concentration at half of the fitted maximal effect; % of control where 0% means no effect
Target sequence (O00255 whole entry, looked up): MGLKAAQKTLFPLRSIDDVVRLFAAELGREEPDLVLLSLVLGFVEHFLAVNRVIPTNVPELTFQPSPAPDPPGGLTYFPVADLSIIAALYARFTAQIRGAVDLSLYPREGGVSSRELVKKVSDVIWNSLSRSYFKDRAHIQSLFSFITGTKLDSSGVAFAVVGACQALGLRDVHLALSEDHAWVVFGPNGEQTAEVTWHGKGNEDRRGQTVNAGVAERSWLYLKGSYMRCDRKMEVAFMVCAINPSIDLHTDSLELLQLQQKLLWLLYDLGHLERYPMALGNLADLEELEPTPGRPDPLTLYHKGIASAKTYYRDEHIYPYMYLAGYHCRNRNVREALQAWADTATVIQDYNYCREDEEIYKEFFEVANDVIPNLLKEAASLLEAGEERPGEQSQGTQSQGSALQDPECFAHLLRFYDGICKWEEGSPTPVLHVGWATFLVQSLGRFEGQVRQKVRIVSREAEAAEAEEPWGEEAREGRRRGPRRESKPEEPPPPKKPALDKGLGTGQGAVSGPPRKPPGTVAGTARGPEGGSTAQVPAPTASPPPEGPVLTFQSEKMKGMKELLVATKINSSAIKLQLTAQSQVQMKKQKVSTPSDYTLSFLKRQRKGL
Numbers without * were called inactive; ? = inconclusive; nt = not tested or not shown; ! = repeats disagree; [ ] = dose if it differs, or a comment. Sampled rows, rich in hits. Any-hit rate of the full collection: about 0.83%. Unless noted, no stated cut-off is given here; in the data, active means activity change below about -65%; inconclusive means mostly about -30% to -63%; inactive means weaker than that.

SMILES	GLS inh	Six1-Eya2 inh	MLL CXXC-DNA inh	Menin MLL FP FL	CtBP-E1A inh	Menin MLL FP TR
O=C1C(I)=CC(=C(c2cc(I)c(O)c(I)c2)c2ccccc2C(=O)O)C=C1I	?	nt	-12%	18	nt	?
Cn1c(=O)c2c(nc(N/N=C/c3c(O)n(-c4ccccc4)c(=S)[nH]c3=O)n2C)n(C)c1=O	-16%	-84*	23%	0	-84*	1%
CCOc1ccc(N2C(=O)/C(=C/c3ccco3)C(=O)NC2=S)cc1	1.8µM*	-81*	?	?	nt	28%
NC(Cc1ccc(Cl)cc1)c1csc(Nc2cnccn2)n1 (centres undefined)	14%	-72*	nt	nt	?	nt
CCC(C)C1O[C@]2(C=CC1C)CC1CC(C/C=C(\C)[C@H](OC3CC(OC)C(O[C@H]4CC(OC)[C@@H](O)C(C)O4)C(C)O3)[C@@H](C)/C=C/C=C3\COC4C(O)C(C)=C[C@H](C(=O)O1)[C@@]34O)O2 (some centres undefined)	-4%	nt	2%	-3	nt	?
O=c1[nH]sc2cc(F)ccc12	7.9µM*	13	9%	0	4	3%
COC1CC(O[C@H]2/C(C)=C/CC3CC(C[C@]4(CCC(C)C(C5CCCCC5)O4)O3)OC(=O)[C@H]3C=C(C)/C(=N/O)C4OC/C(=C\C=C\[C@@H]2C)[C@@]43O)OC(C)C1O (some centres undefined)	-6%	nt	9%	-2	nt	22µM*
CCCCNC(C)(C)[P+](=O)O	-8%	nt	nt	nt	nt	nt
CCCCN1C(=O)/C(=C/c2ccc(N(C)C)cc2)C(=O)N(Cc2ccco2)C1=O	2%	?	?	?	-4	25µM*
COc1ccc(-c2cc(=Nc3cccc(C(=O)O)c3)c3cc(C)ccc3o2)cc1	-2%	-2	-8%	1	2	-5%
COc1ccc(-c2cc(=NCCCCCC(=O)O)c3cc(C)ccc3o2)cc1	-2%	-83*	11%	1	-90*	-7%
CCN(CC)C(=O)c1ccc2c(c1)C1C=CCC1C(C(=O)O)N2 (centres undefined)	7.1µM*	-75*	-4%	?	nt	18%
COc1ccc(CNCCc2c(C)[nH]c3ccc(OC(F)(F)F)cc23)c(OC)c1	5%	-12	9%	-18	?	28µM*
O=C(N/N=C/C1C(=O)NC(=S)N(c2ccccc2)C1=O)c1cc(Br)c(O)c(Br)c1 (centres undefined)	0%	-93*	5%	8	-92*	-3%
COc1ccc2c3c1OC1C(O)C=CC4[C@@H](C2)NCC[C@]314 (some centres undefined)	0%[99.4 µM]	nt	nt	nt	nt	nt
CC(C)c1ccc(-n2c(O)c(/C=N/NC(=O)c3ccccc3O)c(=O)[nH]c2=S)cc1	15%	?	-13%	?	?	nt
CN1CCN(C(=O)COc2ccc(-c3nc4ccccc4s3)cc2)CC1	-3%	-7	-1%	2	7	13µM*
CCON=C(CC)C1=C(O)CC(c2c(C)cc(C)cc2C)CC1=O (centres undefined)	1%[99.4 µM]	nt	nt	nt	nt	nt
CCOC(=O)C(SP(=S)(OC)OC)c1ccccc1 (centres undefined)	nt	nt	nt	5	nt	-14%
CCN1CCN(Cc2nc3ccc([N+](=O)[O-])cc3c(=O)n2-c2ccccc2F)CC1	-15%	0	?	-11	4	10µM*
CC(N)C(=O)c1ccccc1 (centres undefined)	-5%[99.4 µM]	nt	nt	nt	nt	nt
CCCCCCCCCCCCCCCC[N+](C)(C)C	?	11	?	2	8	28µM*!
O=c1c2ccccc2nc(/C=C/c2cccnc2)n1Cc1ccccc1	?	-71*	?	0	1	-15%
CN[C@H](C)Cc1ccccc1	-6%[99.4 µM]	nt	nt	nt	nt	nt
CCCCCC(=O)N[C@@H](c1ccccc1)[C@@H](O)C(=O)O[C@H]1C[C@@]2(O)[C@@H](OC(=O)c3ccccc3)C3[C@](C)(C(=O)[C@H](O)C(=C1C)C2(C)C)[C@@H](OC1OCC(O)C(O)C1O)C[C@H]1OC[C@@]31OC(C)=O (some centres undefined)	-8%	-90*	?	2	-22	0%
SMILES	GLS inh	Six1-Eya2 inh	MLL CXXC-DNA inh	Menin MLL FP FL	CtBP-E1A inh	Menin MLL FP TR
ClC[C@H]1CO1 (tested in a mixture with another compound)	-5%	nt	nt	nt	nt	nt
CN(C)[C@@H]1C(=O)C(C(N)=O)=C(O)[C@@]2(O)C(=O)C3=C(O)c4c(O)cccc4[C@@](C)(O)C3[C@H](O)C12 (some centres undefined)	10µM*!	-9	nt	nt	-67*	nt
N.N.N.N.N.N.N.N.N.N.N.N.N.N.O.O.[Cl-].[Cl-].[Cl-].[Cl-].[Cl-].[Cl-].[Ru].[Ru].[Ru]	nt	nt	?	?	nt	25µM*
O=C(N/N=C/c1c(O)n(C2CCCCC2)c(=S)[nH]c1=O)c1ccccc1	4%	-5	5%	7	-18	39%
CON(C)C(=O)Nc1ccc(Br)c(Cl)c1	nt	nt	nt	?	nt	-1%
CN1C(=O)[C@]23CC4=CC=C[C@H](O)[C@H]4N2C(=O)[C@@]1(CO)SS3	nt	nt	nt	2	nt	13%
CC(C)c1cc2c(c(O)c1O)[C@@]1(C(=O)O)CCCC(C)(C)[C@@H]1CC2	nt	nt	nt	0	nt	?
CN1C(=O)NC(=O)/C(=C\c2ccc([N+](=O)[O-])o2)C1=O	7.1µM*	?	?	?	-1	?
Cc1nc2ccccc2c(=O)n1/N=C/c1cc(Br)cc(Br)c1O	-11%	-66*	nt	nt	-78*	nt
O=C1OC(c2cc(I)c(O)c(I)c2)(c2cc(I)c(O)c(I)c2)c2ccccc21	25µM*	nt	nt	?	nt	?
CCOc1ccc(N2C(=O)/C(=C\c3cccs3)C(=O)NC2=S)cc1	-11%	1	3%	?	0	1%
C[C@]12CC[C@@H]3c4ccc(OC(=O)N(CCCl)CCCl)cc4CC[C@@H]3[C@H]1CC[C@@H]2OP(=O)(O)O	-15%	nt	nt	nt	nt	nt
Cc1c(N=Nc2c(O)n(Cc3ccccc3)c(=O)[nH]c2=O)c(=O)n(-c2ccccc2)n1C	35%	-89*	32%	15	-72*	12%
Cc1nc2ccccc2c(=O)n1-c1ccc(Br)cn1	7%	15	-7%	2	-3	nt
